Source: PubChem (National Center for Advancing Translational Sciences (NCATS))
HBB splice mod = hemoglobin beta splicing modulation; HBB splicing reporter cell assay, activation; EGFP reporter with mutant IVS2-654 intron; response scale: normalised to 500 nM splice-correcting PNA; Potency, µM (titrated, usually from 46.1 µM), without a hit: at the highest dose activation, most hits filed as activators; actives 0.06% (n = 65,000); AID 925; also: potency is read from the fitted curve at half-maximal effect; 0% is about no effect
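HeLa cells stably expressing EGFP interrupted by mutant beta-globin intron 2 (IVS2-654), 500/well in 2% FCS. Treated with compound for 2 days at 37C. Splicing correction scored as total well GFP intensity (488 nm excitation, 500-520 nm emission); 500 nM antisense PNA served as control.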
UbGFP stabilizer = inhibits proteasome, raising ubiquitin-GFP reporter fluorescence. Ubiquitin-GFP reporter cells, proteasome inhibition, GFP fluorescence; response scale: untreated = 0%, 10 µM MG-132 = 100%. Potency, µM (doses to about 45.9 µM), inactives show at the top dose activation (GFP accumulation), most hits filed as activators. 67,000 tested, under 10 active. AID 526; active = well fitted activation curve with a large enough effect, not every such curve was filed as active; inconclusive = small, poorly fitted or top-dose-only effect, or another doubt; inactive = no such curve, though single readings can be large or run the other way; also: potency is read from the fitted curve at half-maximal effect
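Proteasome block read as GFP accumulation: ubiquitin(G76V)-GFP U2OS cells exposed to compound (2.9 nM–46 uM) for 4 hr at 37 C. Normalization used untreated cells as 0% and 10 uM MG-132 as 100%; concentration-response curves fitted.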
Epigenetic mod = epigenetic modulators derepressing GFP locus in mouse cells; mouse C127i GFP locus derepression, cytometry, 30 h; Potency, µM (series often up to 46.1 µM), for the others: at the highest dose GFP derepression (activation); actives 0.09% (n = 68,000); AID 597; also: % of control where 0% means no effect
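Locus derepression in mouse mammary C127i cells whose integrated CMV-GFP reporter is normally silent; GFP expression after 30 h compound treatment was quantified by counting fluorescent cells.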
ERK AVP block = vasopressin-driven ERK pathway inhibition. HEK293-V1b, vasopressin-stimulated pERK AlphaScreen. Potency, µM (highest dose often 57.5 µM), for the others: at the highest dose activity, negative = inhibition, usual class: inhibitors. actives 0.99% (n = 72,000). AID 995; also: potency is read from the fitted curve at half-maximal effect; % is scaled to controls: 0 for no effect and ±100 for the full control effect; nearly all actives have a fitted effect of over 55% in size
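qHTS, compounds titrated on V1b-expressing HEK293 cells. Preincubation 30 min at 37C, vasopressin 25 nM for 5 min, lysis 10 min, bead incubation 5 hr at room temperature.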
Peg3 imprint = genomic imprint erasure induction. mouse ES Peg3-LacZ reporter, beta-gal luminescence, 40 h. Potency, µM (series often up to 60.7 µM), without a hit: at the top dose activity change, positive = activation, usual class: activators. actives 0.02% (n = 110,000). AID 1948; also: potency is read from the fitted curve at half-maximal effect
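Readout: BetaGlo luminescence (5 min, room temp) for LacZ from the normally silent maternal Peg3 allele in female Peg3LacZ-Neo ES cells. Cells 300/well, 40 h, 37C, 5% CO2. Data normalized per plate to negative controls.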
Numbers without * were called inactive; ? = inconclusive; nt = no result shown; ! = not active in a repeat; [ ] = dose if it differs, or a comment. The full list was thinned out, with hits kept by preference. Unless noted, calls follow the shape of the dose curve; as a rule, active = well fitted curve in the direction sought with a large enough effect; inconclusive = small, poorly fitted or top-dose-only effect, or another doubt; inactive = no such curve, though single readings can be large; an effect the other way counts as inactive or inconclusive.

SMILES	HBB splice mod	UbGFP stabilizer	Epigenetic mod	ERK AVP block	Peg3 imprint
Cc1c2cnn(CC(=O)NCc3ccc(F)cc3)c(=O)c2c(C)n1Cc1ccccc1Cl	nt	nt	nt	nt	-9%[10.9 µM]
OC(COc1ccc(Cl)c2ccccc12)CN1CCN(c2ccccn2)CC1 (centres undefined)	-7%	-1%	-2%	20µM*	7%
O=C(NCc1cccnc1)c1ccc(COc2ccc3c(c2)CCC3)o1	0%	-3%	2%	25µM*	-11%
O=C1NC(=O)c2cc(Nc3ccccc3)c(Nc3ccccc3)cc21	nt	nt	nt	32µM*	-12%
COc1nonc1NCn1nc(C)cc1C	-1%	1%	2%	-6%	10%
Clc1ccccc1C(c1ccccc1)(c1ccccc1)n1ccnc1	0%[20.6 µM]	-1%[20.5 µM]	3%[20.6 µM]	25µM*!	-21%
O=C(Oc1ccc(-c2cn3c(n2)SCC3)cc1)c1ccccc1	0%	-4%	2%	16µM*	-30%
COc1cc2c(cc1OC)-c1cc(OCc3cccnc3)nc(=O)n1CC2	2%[57.5 µM]	-4%	0%	13µM*	-13%
Nc1cc(-c2ccc(Br)cc2)nn1S(=O)(=O)c1ccccc1	0%	5%	0%	-9%	-13%
COC(=O)c1cc(OC)c(OC)cc1NC(=O)C1CCC(=O)N1S(=O)(=O)c1ccc(C)cc1 (centres undefined)	-3%	-5%	-2%	25µM*	-3%
COc1ccc(N2CCN(C(=O)C(Cc3ccccc3)n3cccc3)CC2)cc1 (centres undefined)	-1%	0%	0%	25µM*	-15%
C=CCn1c(C)cc(C(=O)CSc2nc3ccccc3c(=O)[nH]2)c1C	-2%	6%	0%	20µM*	-22%
CCN(CC)C(=O)Cn1cc(SCC(=O)Nc2cc(OC)ccc2OC)c2ccccc21	nt	nt	nt	nt	-18%[10.9 µM]
COc1ccc(S(=O)(=O)Nc2cc(Cl)ccc2OC)cc1	-1%[0.0738 µM]	-6%[9.17 µM]	-3%	-1%	-18%
COc1cc2c(cc1OC)-c1cc(NC3CCCCCC3)nc(=O)n1CC2	-2%[57.5 µM]	-4%	11%	?	-12%
O=C(OCC(=O)N1CCN(C(=O)c2ccco2)CC1)c1cc(-c2ccccc2)nc2ccccc12	-4%	3%	4%	20µM*	-7%
CCCNC(=O)CCn1nc(-c2ccc(C)cc2)c2ccccc2c1=O	nt	nt	nt	nt	-9%[10.9 µM]
c1ccc(-c2csc(-c3nc4ccccc4[nH]3)n2)cc1	nt	nt	nt	1.3µM*	-36%
COc1ccc(NC(=O)C2CCCN2S(=O)(=O)c2ccc3c(c2)CCC(=O)N3)cc1 (centres undefined)	0%	-6%	-2%	-16%	-11%
CC(C)c1cc(=O)oc2c3c4c(cc12)CCCN4CCC3	-1%[9.22 µM]	4%	3%	5%	-14%
COC(=O)c1ccc(NC(=O)c2ccc(CN3CCOCC3)cc2)cc1	-1%	3%	3%	?	-18%
Cc1c(O)ccc2c3c(c(=O)oc12)CCCC3	-1%	-3%	0%	16µM*	-19%
CCN1C(=O)CC(N2CCN(c3ccc(Cl)cc3)CC2)C1=O (centres undefined)	3%	0%	12%	6%	-9%
O=S(=O)(c1ccc(S(=O)(=O)N2CCN3CCCC3C2)cc1)N1CCCC1 (centres undefined)	nt	0%	-2%	-8%	6%
CCC(C)NC(=O)c1cc(Sc2cccc(Cl)c2)nc2ccccc12 (centres undefined)	nt	nt	nt	nt	-15%[10.9 µM]
SMILES	HBB splice mod	UbGFP stabilizer	Epigenetic mod	ERK AVP block	Peg3 imprint
Cc1c(C(=O)OCc2ccccc2)[nH]c2c1C(=O)CC(c1ccc(N(C)C)cc1)C2 (centres undefined)	nt	nt	nt	nt	-9%[10.9 µM]
Cc1ccc(N2CCN(c3cc(C)nc4c5c(C)cc(C)nc5nn34)CC2)cc1	4%	20%	0%	-15%	-3%
CCC(=O)Nc1nc2ccc(NC(C)=O)cc2s1	nt	-4%	-1%	-5%	-19%
COc1ccc(-c2nc(C#N)c(NCc3ccc(F)cc3)o2)cc1OC	8%[0.369 µM]	-1%	3%	25µM*	-19%
Cn1c(=O)[nH]c(=O)c2[nH]c(N(Cc3ccccc3)Cc3ccccc3)nc21	2%[0.369 µM]	nt	-2%	25µM*	-28%
COc1ccc(-c2cnn(-c3ccccc3)c2N)cc1OC	-3%[0.0738 µM]	5%[9.17 µM]	3%	-9%	-12%
